Screening results as filed in PubChem.
ALOX12 inhib = qHTS Assay for Inhibitors of 12-hLO (12-human lipoxygenase); Polyunsaturated fatty acid lipoxygenase ALOX12 (Homo sapiens), P18054; purified 12-hLO, xylenol orange hydroperoxide absorbance; Potency, µM (top dose mostly 57.1 µM), hits mostly inhibitors; 0.12% of 150,000 active; active = well fitted curve in the direction sought with a large enough effect; inconclusive = small, poorly fitted or top-dose-only effect, or another doubt; inactive = no such curve, though single readings can be large; an effect the other way counts as inactive or inconclusive; note: nearly all actives have a fitted effect of over 55% in size
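Hydroperoxide formation by human 12-lipoxygenase from 40 uM arachidonic acid was followed colorimetrically via ferric-xylenol orange complex, using the 573/405 nm absorbance ratio. Enzyme concentration was 150 nM, with 30 min reaction at room temperature.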
PNC inhibitor = High Content Assay for Compounds that inhibit the Assembly of the Perinucleolar Compartment | PC3M PTB-GFP, PNC prevalence imaging, 16 h; active compounds read low | activity change (PNC), negative = inhibition, % at 10 µM | AID 2417, 2010 | 3.1% of 140,000 active;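 active = readout at or below -70, meaning at least 70% loss of cells showing the perinucleolar compartment, a nuclear body marking cancer cells; inconclusive = readout between -30 and a set limit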
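PC3M cells stably expressing PTB-GFP, 750–1000 cells/well, treated 16 h at 37 °C with compound (23 nl of library stock), in duplicate. After paraformaldehyde fixation and Hoechst stain, imaged at 20x; PNC prevalence scored by image analysis.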
IMPase Li inh = qHTS Assay for Identifying the Cell-Membrane Permeable IMPase Inhibitors: Potentiation with Lithium; CHO-M1 cells, IP1 TR-FRET (IP-One), carbachol + lithium; Potency, µM (doses to about 59.4 µM), hits mostly inhibitors; 0.35% of 210,000 active; active = well fitted curve in the direction sought with a large enough effect; inconclusive = small, poorly fitted or top-dose-only effect, or another doubt; inactive = no such curve, though single readings can be large; an effect the other way counts as inactive or inconclusive;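 note: IP1 builds up when IMPase is blocked and the TR-FRET signal falls; nearly all actives have a fitted effect of over 50% in size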
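CHO-M1, 2000 cells/well, 16–30 h culture; cpd + low Li+, 30 min 37C; lysis with d2-IP1/Eu-anti-IP1 Ab, 10 min RT; TR-FRET 665/620 ratio and 620 channel; AC50 via Hill.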
IMPase cell inh = qHTS Assay for Identifying the Cell-Membrane Permeable IMPase Inhibitors | Inositol monophosphatase 1 (Rattus norvegicus), P97697 | CHO-M1 cells, IP1 accumulation, HTRF TR-FRET ratio | inhibition (IP1 accumulation), % at 46.1 µM | 120,000 tested, under 10 active | AID 901, 2007; active = well fitted curve in the direction sought with a large enough effect in the signal ratio, not every such curve was filed as active; inconclusive = small, poorly fitted or top-dose-only effect, or a change in a side signal; inactive = no such curve, though single readings can be large or run the other way; the % refers to the signal ratio;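 note: cells stimulated with carbachol in lithium chloride buffer; higher means more IMPase inhibition seen as more IP1 and lower FRET ratio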
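Carbachol-driven Gq signalling in CHO-M1 cells (2000/well) generates IP1. Compounds that block IMPase raise IP1 and so reduce the FRET signal from Eu-anti-IP1 and d2-IP1 after a 10 min room-temperature lysis.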
ALDH1A1 block = qHTS Assay for Inhibitors of Aldehyde Dehydrogenase 1 (ALDH1A1) | Purified ALDH1A1, NADH fluorescence, propionaldehyde substrate | Potency, µM (top dose mostly 75.3 µM), actives largely listed as inhibitors | 7.3% of 220,000 active | AID 1030, 2008
Target sequence (P00352 whole entry, looked up): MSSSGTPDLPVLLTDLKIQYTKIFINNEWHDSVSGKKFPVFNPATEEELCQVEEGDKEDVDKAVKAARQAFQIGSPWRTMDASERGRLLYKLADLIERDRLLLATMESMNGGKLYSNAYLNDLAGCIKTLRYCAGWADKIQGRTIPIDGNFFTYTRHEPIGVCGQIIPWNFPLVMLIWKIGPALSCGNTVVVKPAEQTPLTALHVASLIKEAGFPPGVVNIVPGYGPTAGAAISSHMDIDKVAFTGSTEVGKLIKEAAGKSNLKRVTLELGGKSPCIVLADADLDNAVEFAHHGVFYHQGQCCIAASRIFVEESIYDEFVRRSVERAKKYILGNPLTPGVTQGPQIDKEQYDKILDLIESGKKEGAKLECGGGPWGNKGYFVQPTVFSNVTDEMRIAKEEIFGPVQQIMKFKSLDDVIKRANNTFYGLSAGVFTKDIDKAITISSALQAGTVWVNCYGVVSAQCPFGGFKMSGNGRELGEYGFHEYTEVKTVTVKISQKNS
HPGD block = qHTS Assay for Inhibitors of HPGD (15-Hydroxyprostaglandin Dehydrogenase); 15-hydroxyprostaglandin dehydrogenase [NAD(+)] (Homo sapiens), P15428; purified HPGD, NADH fluorescence kinetic, PGE2 substrate; AID 894, 2007; Potency, µM, most hits filed as inhibitors; 4.3% of 150,000 active
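NADH formation kinetics: reaction with 30 uM PGE2 and 1 mM NAD+ (final), 20 nM enzyme, Tris-HCl pH 8 with Tween 20, after 15 min compound preincubation at room temperature. Fluorescence change, last versus first of five reads.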
Hits are given with their value; i = inactive; ? = inconclusive; nt = not tested or not shown; [ ] = another dose, or the depositor's remark. A selection: hits, their analogues and other compounds. The true share with any hit is near 11%. Unless noted, calls come from the whole dose curve; as a rule, active = well fitted inhibition curve with a large enough effect (not every such curve was filed as active); inconclusive = small, poorly fitted or top-dose-only effect, or another doubt; inactive = no such curve, though single readings can be large or run the other way.

SMILES	ALOX12 inhib	PNC inhibitor	IMPase Li inh	IMPase cell inh	ALDH1A1 block	HPGD block
Cc1ccc(C2C(C(=O)c3sc(C)nc3C)=C(O)C(=O)N2CCN2CCOCC2)o1 (configuration not stated)	i	i	i	i	?	i
COc1ccc(OC)c(N=CC2=C(O)CC(C)(C)CC2=O)c1	i	i	i	i	13µM	i
O=C1C=C(N2CCN(c3ccccn3)CC2)C(=O)c2c(O)ccc(O)c21	i[11.4 µM]	nt	i	nt	i[13.5 µM]	i
CCCCS(=O)CC(COC)OC(=O)c1ccccc1 (configuration not stated)	nt	nt	i	nt	i	nt
Cc1nn(-c2c(Cl)cc(Cl)cc2Cl)c(=O)c2ccccc12	i	i	i	i	i	13µM
CC(NC1CCCCC1)C(=O)NN=C(c1ccccc1)c1ccccc1 (configuration not stated)	nt	nt	i	nt	3.55µM	nt
O=[N+]([O-])c1cc(F)c2cccnc2c1O	nt	nt	nt	nt	18µM	nt
CNC(=S)N1N=C(c2ccc(OC)cc2)CC1c1ccc(N(C)C)cc1 (configuration not stated)	i	i	i	i	i	i
CCOc1ccc(/C(C)=N/N2C(=O)C(CC(=O)Nc3ccc(OC)cc3[N+](=O)[O-])SC2=Nc2cccc(C)c2C)cc1 (configuration not stated)	i	i	i	nt	14.1µM	?
COc1ccc(C(=O)CN2C(=O)C(C)(C)Oc3ccc(C(=O)N4CCCCCC4)cc32)cc1	i	i	i	i	i	8.9µM
O=c1cc(-c2ccncc2)oc2ccccc12	i	i	i	i	i	i
COc1cccc(OC)c1C(=O)N1CCN(Cc2ccncc2)CC1	i	i	i	i[1.84 µM]	14µM	i
Cc1ccc(N/C=C/C(=O)c2sc(-c3ccccc3)nc2C)cc1	i	i	i	?	11.2µM	i
CCCCSc1nnc2c(n1)OC(c1ccc(Br)s1)N(C(C)=O)c1ccccc1-2 (configuration not stated)	nt	nt	nt	i	nt	nt
COc1ccc(CCn2c(-c3ccc(Cl)cc3)n[nH]c2=S)cc1OC	nt	nt	i	nt	?	nt
CCOC(=O)C1=C(C)N[C@@]2(O)c3ccccc3C(=O)[C@@]12O	i	i	i	i	32µM	i
Cc1ccc(Nc2c(-c3ccncc3)nc3ccc(C)cn23)cc1	nt	nt	nt	i	nt	nt
CC(=O)Nc1ccc(NC(=O)C(C)N2CCN(S(=O)(=O)c3ccc(C)cc3)CC2)cc1 (configuration not stated)	nt	nt	i	nt	i	nt
CC(/C=N/n1c(C2CCCCC2)n[nH]c1=S)=C\c1ccccc1	?	i	i	i	i	?
O=C(CSc1nc(-c2ccco2)cc(C(F)(F)F)n1)Nc1ccc2c(c1)CCC2	i	i	i	i	i	i
CC(C)c1ccc(N2C(=O)CC(Sc3nc4ccccc4o3)C2=O)cc1 (configuration not stated)	i	i	i	i	0.71µM	?
COc1ccccc1Oc1cc(-n2nc(C)cc2C)ncn1	i	i	i	nt	?	i
O=C(COC(=O)c1ccc(Cl)c(S(=O)(=O)N2CCc3ccccc3C2)c1)Nc1ncc(Cl)cc1Cl	i	i	i	nt	i	i
N=C(N)SCc1cccc2c(=O)cc(-c3ccccc3)oc12	i[11.4 µM]	nt	i	nt	i[13.5 µM]	i
COc1cccc([C@@H]2Oc3ccc(Br)cc3C[C@H]2OC(=O)NS(=O)(=O)c2ccc(C)cc2)c1	nt	nt	i	nt	i	i
SMILES	ALOX12 inhib	PNC inhibitor	IMPase Li inh	IMPase cell inh	ALDH1A1 block	HPGD block
Cc1cc(C)nc(N/N=C/c2ccccc2)n1	i	i	i	i	10µM	14µM
COc1ccc(NC2c3ncccc3C(=O)N2Cc2ccccc2)c(OC)c1 (configuration not stated)	i	-100	i	i	i	i
Cc1cc(S(=O)(=O)N2CCN(c3c(C)cccc3C)CC2)ccc1F	i	i	i	i	?	i
C#CCN1C(C)=C(C(=O)OC)[C@@H](c2cccc([N+](=O)[O-])c2)C(C(=O)OCC)=C1C	i	nt	nt	i	nt	nt
COc1ccc(CN2CCN(c3ncnc4sc5c(c34)CCCC5)CC2)cc1F	nt	nt	nt	i	nt	nt
O=[N+]([O-])c1cc(S(=O)(=O)Nc2ccccc2)ccc1-n1nnc2ccccc21	i	-114.3	i	i	?	i
COc1nnc(-c2ccc(N3CCCCC3)c(NC(=O)c3ccccc3Cl)c2)c2ccccc12	nt	nt	nt	i	nt	nt
COc1ccc(-c2ccc(=O)n(Cc3cccc([N+](=O)[O-])c3)n2)cc1	nt	nt	i	nt	i	nt
O=C1CCCC2=C1C(c1ccc(Cl)cc1)N1C(=O)CCSC1=N2 (configuration not stated)	i	-100.0	i	i	i	?
COc1ccc(N2C(=O)CC(Sc3ncn[nH]3)C2=O)c(OC)c1 (configuration not stated)	i	i	nt	i	14µM	nt
O=C(Cc1ccc(-n2cccc2)cc1)NCc1cccs1	i	-106	nt	i	i	nt
CCCCS/C(=C(/C#N)C(N)=O)c1cc2c([nH]1)CCCC2	?	i	i	i	14µM	?
Cc1ccc(NC2c3ncccc3C(=O)N2Cc2cccs2)cc1C (configuration not stated)	nt	nt	i	nt	?	nt
Cc1nc2ccccc2n1/C(=N/S(=O)(=O)c1ccc(Br)cc1)c1ccccc1	i	-100	i	i	i	i
C[C@H]1[C@H]2CC[C@H]3C4CC=C5C[C@@H](N(C)C)CC[C@]5(C)C4CC[C@]23CN1C (some centres not stated)	i	nt	i	i	i	i
CCCCOc1ccc(N2C(=O)CC(NCCc3ccc(S(N)(=O)=O)cc3)C2=O)cc1 (configuration not stated)	i	-82	i	i	?	i
CN(Cc1ccccc1)C(=O)c1ccc2c(c1)OCCO2	i	i	i	i	?	14µM
CSc1ncnc2c1ncn2CC(=O)[C@H]1CC[C@H]2[C@H]3CCC4=CC(=O)CC[C@@]4(C)[C@@H]3CC[C@@]12C	i[11.4 µM]	nt	i	nt	?	i
CC(=O)NCCNc1ncnc2ccc(-c3ccccc3C)cc12	nt	nt	i	nt	?	nt
NC(=O)CS(=O)(=O)c1nc2ccccc2n1Cc1ccccn1	nt	nt	i	nt	i	nt
